These results are taken from PubChem BioAssay (Tox21).

Test [1] is described as follows: qHTS assay to identify small molecule agonists of the NFkB signaling pathway (AID 1159509; active = well fitted curve in the direction sought with a large enough effect in the signal ratio in the repeat runs, not every such curve was filed as active; the % refers to the signal ratio; also: series mostly up to about 61 µM; % is scaled to controls: 0 for no effect and ±100 for the full control effect). Put shortly:
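Beta-lactamase reporter assay run in quantitative high-throughput format on an NF-kB-responsive ME-180 line, with 5 hr compound treatment and a FRET-based blue/green fluorescence readout.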

The nature of test [2]: qHTS assay to identify small molecule agonists of the endoplasmic reticulum stress response signaling pathway - cell viability counter screen (AID 1159517). Also: series mostly up to about 61 µM; % is scaled to controls: 0 for no effect and ±100 for the full control effect; nearly all actives have a fitted effect of over 50% in size. In a few lines: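 Cytotoxicity of test compounds toward ESRE-bla HeLa cells was assessed after 5 hr exposure. The luminescent CellTiter-Glo signal was measured 30 min after reagent addition.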
For orientation: qHTS replaces the single test concentration by a dilution series.

Test [3] deals with Nuclear receptor ROR-gamma (Homo sapiens) (UniProt P51449). The test can be described thus: qHTS assay to identify small molecule antagonists of the retinoid-related orphan receptor gamma (ROR-gamma) signaling pathway (AID 1159521; active = well fitted curve in the direction sought with a large enough effect in the repeat runs; an effect the other way counts as inactive or inconclusive; also: nearly all actives have a fitted effect of over 50% in size; also: potency is read from the fitted curve at half-maximal effect;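 as to activity change, negative = inhibition: CHO cells with doxycycline inducible ROR-gamma driving an RORE luciferase reporter; top concentration of the series differs between compounds; % is scaled to controls: 0 for no effect and ±100 for the full control effect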). Put shortly: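 CHO Tet-on RORγ, RORE-luc reporter. Cpd 2 h pre-incubation, then dox hyclate 1 uM final, 16 h, 37 C/5% CO2. ONE-Glo luminescence; decrease = antagonist.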

The nature of test [4]: qHTS assay to identify small molecule agonists of the AP-1 signaling pathway (AID 1159526). Also: % is scaled to controls: 0 for no effect and ±100 for the full control effect.
The nature of test [5]: qHTS assay to identify small molecule agonists of the NFkB signaling pathway - cell viability counter screen (AID 1159515). Also: series mostly up to about 61 µM; % is scaled to controls: 0 for no effect and ±100 for the full control effect; nearly all actives have a fitted effect of over 55% in size. In a few lines: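 Plate 2,000 NFkB-bla ME-180 cells/well; incubate overnight. Add compounds, 5 hr at 37 C. Add FRET substrate, 1.5 hr RT. Add CellTiter-Glo, 30 min RT; read luminescence.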
A short description of test [6]: qHTS assay to identify small molecule agonists of the endoplasmic reticulum stress response signaling pathway (AID 1159516; active = well fitted activation curve with a large enough effect in the signal ratio in the repeat runs, not every such curve was filed as active; the % refers to the signal ratio; also: % is scaled to controls: 0 for no effect and ±100 for the full control effect). In a few lines: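 Beta-lactamase expression from the ER stress response element in HeLa reporter cells is quantified with the LiveBLAzer B/G FRET substrate, read at 405 nm excitation after 2 hr at room temperature, following 5 hr compound treatment at 37 C.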

Test [7] in a line: qHTS assay to identify small molecule antagonists of the retinoid-related orphan receptor gamma (ROR-gamma) signaling pathway - cell viability counter screen (AID 1159520; active = well fitted curve in the direction sought with a large enough effect in the repeat runs; an effect the other way counts as inactive or inconclusive; also: nearly all actives have a fitted effect of over 50% in size; also: potency is read from the fitted curve at half-maximal effect). In a few lines: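 Tet-on ROR gamma CHO cells (1,000/well) were plated 4 hr, given compounds in DMSO for 2 hr at 37 C, then induced with 1 uM final doxycycline for 16 hr. Viability was read as ATP by CellTiter-Glo luminescence after 30 min.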

A short description of test [8]: qHTS assay to identify small molecule agonists of the AP-1 signaling pathway - cell viability counter screen (AID 1159525). Also: nearly all actives have a fitted effect of over 55% in size. Also: potency is read from the fitted curve at half-maximal effect. Put shortly: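 Each titration point was normalised to DMSO and tetra n-octyl ammonium bromide controls. The read was Cell Titer Glo luminescence after 30 min at RT, following 5 h compound exposure of ME-180 AP-1-bla cells at 37 °C.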
Test [9] addresses Retinoic acid receptor RXR-alpha (Homo sapiens) (UniProt P19793). The test can be described thus: qHTS assay to identify small molecule agonists of the RXR signaling pathway (AID 1159527). Also: nearly all actives have a fitted effect of over 35% in size. Also: potency is read from the fitted curve at half-maximal effect. Put shortly: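 Read-out: beta-lactamase FRET ratio (405 nm excitation, 460 and 530 nm emission) after 2 hr substrate loading at room temperature. Cells were RXR-alpha-UAS-bla HEK 293T treated with compounds for 16 hr in 2% charcoal-stripped FBS medium.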

A short description of test [10]: qHTS assay to identify small molecule agonists of the RXR signaling pathway - cell viability counter screen (AID 1159529; active = well fitted curve in the direction sought with a large enough effect in the repeat runs; an effect the other way counts as inactive or inconclusive; also: nearly all actives have a fitted effect of over 50% in size; also: potency is read from the fitted curve at half-maximal effect). Put shortly: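 HEK 293T RXRa-bla cells, 2% CS-FBS; 5 h settle; cpd 16 h 37 C, 5% CO2; CellTiter-Glo 30 min RT, luminescence. Tetraoctyl ammonium bromide as positive control.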

The structures appear in SMILES notation. Where “and” joins values, the source holds several entries; their conditions need not be identical. Identical values can stand only once. Results filed as inconclusive are left out. A structure can be active in one record and inactive in another. Calls of active or inactive are those of the source. Unless noted, calls follow the shape of the full dose curve.

Retinoic acid receptor RXR-alpha (Homo sapiens), sequence (P19793 whole entry, looked up): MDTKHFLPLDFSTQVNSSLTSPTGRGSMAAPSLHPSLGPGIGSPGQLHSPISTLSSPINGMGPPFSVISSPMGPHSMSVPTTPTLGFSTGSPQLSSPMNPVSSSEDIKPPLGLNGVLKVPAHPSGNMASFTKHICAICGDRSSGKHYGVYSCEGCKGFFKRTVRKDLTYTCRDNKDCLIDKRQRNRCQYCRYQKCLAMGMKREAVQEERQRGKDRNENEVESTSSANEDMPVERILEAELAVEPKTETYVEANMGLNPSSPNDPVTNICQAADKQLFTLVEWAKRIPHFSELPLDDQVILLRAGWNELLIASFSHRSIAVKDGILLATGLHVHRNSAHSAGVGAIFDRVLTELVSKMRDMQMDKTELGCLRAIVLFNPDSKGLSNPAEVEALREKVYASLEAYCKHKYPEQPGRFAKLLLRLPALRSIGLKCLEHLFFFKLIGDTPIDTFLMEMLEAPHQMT

Regarding `Nc1ccc2c(c1)CN1C(=O)c3ccccc3C1=N2`, in test [1], the call was inactive. For the same compound, the Potency entry in [2] was “inactive”. For the same compound, the activity change, negative = inhibition in [3] is -8.87% [at 19 µM] (inactive). Also, in [4], the activation is -1.9% [at 15.8 µM] (inactive).

As to `Cc1cccc(C)c1`, the Potency result in [5], in test [6], in [2], in test [7], in test [3] and in test [8] was “inactive” in each case. The Potency result in [4], in [9] and in test [10] was “inactive” each time.

For `O=C(Nc1ncc([N+](=O)[O-])s1)c1cccs1`, the call in [1] was inactive. Further, the Potency is 13.3 µM (active) in [7] and 6.01 µM (active) in [10]. Also, in test [3], the Potency result is “inactive”.

As for `O=c1[nH]cc(F)c(=O)[nH]1`, the Potency result in [5], in [6], in test [2], in test [7], in [8] and in [4] was “inactive” throughout. Moreover, the Potency in [3] was 4.49 µM (active) and inactive; in test [9], 28.2 µM (active); in test [10] it was 45.3 µM (active) and inactive.

As for `CN1CCC[C@H]1c1cccnc1`, the Potency result in test [5], in test [6], in test [2], in test [7], in test [3] and in [8] was “inactive” throughout. Moreover, the Potency entry in test [4], in test [9] and in test [10] was “inactive” each time.

Take `COc1ccc2cc(S(=O)(=O)N[C@H](CC(=O)N[C@H](Cc3ccc(CN4[C@H](C)CCC[C@@H]4C)cc3)C(=O)N(C)C(C)C)c3ccc4c(c3)OCO4)ccc2c1`: in [1], the compound was called inactive. Moreover, the figures for the Potency in [3] and in test [10] were 13 µM (active) and 2.32 µM (active), respectively.

With `CC(C)C(=O)Nc1ccc([N+](=O)[O-])c(C(F)(F)F)c1`, the Potency result in test [5], in test [6], in test [2], in test [7], in test [8] and in [4] was “inactive” throughout. In addition, the Potency result in [9] and in [10] was “inactive” in each case. The Potency in [3] was 28.1 µM (active) and 10.9 µM (active) and 33.5 µM (active).

Take `Nc1ccc([N+](=O)[O-])cc1O`: the result in test [1] was inactive. Also, the Potency result in test [7], in [3], in test [8], in [4] and in [9] was “inactive” each time.

In the case of `C=C1CC[C@H](O)C/C1=C\C=C1/CCC[C@]2(C)[C@@H]([C@H](C)CCCC(C)C)CC[C@@H]12`, the call in [1] was inactive. In addition, the Potency is 60.6 µM (active) in [7] and 24.3 µM (active) in test [10]. Moreover, the Potency result in test [8] was “inactive”.

Take `O=C(O)c1ccccc1`: the Potency entry in test [5], in test [6], in test [2], in test [7], in test [3] and in test [8] was “inactive” throughout. Also, the Potency entry in test [4], in [9] and in test [10] was “inactive” each time.

Regarding `Nc1c(N=Nc2ccc(-c3ccc(N=Nc4cc(S(=O)(=O)O)c5ccccc5c4N)cc3)cc2)cc(S(=O)(=O)O)c2ccccc12`, the result in test [1] was inactive. The Potency entry in test [8], in test [9] and in test [10] was “inactive” throughout.

For `C1=CC2C3C=CC(C3)C2C1` (stereo unspecified), the compound was classed as inactive in [1]. Also, the Potency result in test [7], in test [3], in [8] and in [10] was “inactive” each time.

For the compound `CCN(CC)C(=O)c1cccc(C)c1`, the Potency result in test [5], in [6], in test [2], in [7], in test [3] and in test [8] was “inactive” throughout. In addition, the Potency entry in [4], in [9] and in test [10] was “inactive” each time.

In the case of `O=C(O)CC(O)C(=O)O` (stereo unspecified), the Potency entry in [5], in test [6], in [2], in test [7], in [3] and in test [8] was “inactive” throughout. Further, the Potency entry in test [4], in test [9] and in test [10] was “inactive” in each case.

In the case of `CC(=O)Nc1c(I)c(NC(C)=O)c(I)c(C(=O)O)c1I`, the Potency entry in [5], in test [6], in test [2], in test [7], in [3] and in [8] was “inactive” each time. The Potency result in test [4], in test [9] and in test [10] was “inactive” in each case.

In the case of `O=CC(=O)c1ccccc1`, the result in [1] was inactive. The Potency result in test [7], in test [8] and in test [10] was “inactive” each time.

In the case of `OC[C@H]1O[C@H](O[C@]2(CCl)O[C@H](CCl)[C@@H](O)[C@@H]2O)[C@H](O)[C@@H](O)[C@H]1Cl`, the Potency result in test [5], in test [6], in [2], in [7], in test [3] and in [8] was “inactive” throughout. The Potency entry in test [4], in test [9] and in test [10] was “inactive” in each case.

In the case of `CC(C)NCC(O)c1ccc(O)c(O)c1` (stereo unspecified), the Potency result in test [5], in [6], in [2], in test [7], in test [3] and in [8] was “inactive” each time. Also, the Potency result in test [4], in [9] and in [10] was “inactive” each time.

Turning to `NC(CO)(CO)CO`, the Potency result in test [5], in test [6], in [2], in [7], in [3] and in test [8] was “inactive” in each case. Further, the Potency result in [4], in test [9] and in test [10] was “inactive” in each case.

In the case of `NC(=O)n1c(O)c(C(=O)c2cccs2)c2cc(Cl)ccc21`, the compound was called inactive in [1]. The Potency entry in test [2], in test [8] and in [4] was “inactive” throughout. In test [3], the Potency is 6.68 µM (active).

For the compound `Nc1ccc(O)c([N+](=O)[O-])c1`, the compound was classed as inactive in test [1]. Besides, the Potency entry in test [7], in test [8] and in test [10] was “inactive” throughout. Besides, the Potency is 8.63 µM (active) in test [3] and 7.76 µM (active) in test [9].

Regarding `C1CCC(C(CC2CCCCN2)C2CCCCC2)CC1` (stereo unspecified), in test [1], the outcome was inactive. Also, the Potency is 26.6 µM (active) in test [7], 23.9 µM (active) in test [8] and 23.9 µM (active) in test [10].

Consider `COc1ccc(OC(F)(F)F)cc1CN[C@H]1CCCN[C@H]1c1ccccc1`, for which, in [1], the call was inactive. Besides, the Potency result in [2] and in test [7] was “inactive” each time.

Regarding `COc1cccc(O)c1O`, the compound was classed as inactive in test [1]. In addition, the Potency result in test [2], in [8], in test [9] and in test [10] was “inactive” throughout. The Potency in [3] was 63.5 µM (active).

As to `CCOC(N)=O`, the Potency entry in test [5], in test [6], in [2], in test [7], in test [3] and in test [8] was “inactive” in each case. Moreover, the Potency entry in [4], in test [9] and in test [10] was “inactive” in each case.
